In PubChem BioAssay (NCI):
This is part of a sample that, as a whole, favours compounds with a hit. Of some 83,000 tested, about 20% had one in any assay.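 Activity criterion: percent growth below 10, measured after cells in 96-well plates were exposed to a single compound concentration for 48 hours.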 Unmarked numbers belong to inactive results. Activity calls are given as the source filed them.

Assays:
Experiment in all cases: NCI-60 one-dose screen, 48 h (100 = growth as untreated, 0 = no growth, -100 = all killed)
Settings in all cases: 10 µM unless noted
[1] = tested on: DU-145 prostate
[2] = tested on: K-562 leukemia
[3] = tested on: MALME-3M melanoma
[4] = tested on: MDA-MB-231 breast
[5] = tested on: RXF 393 renal
[6] = tested on: SF-268 CNS
[7] = tested on: SF-295 CNS
[8] = tested on: SF-539 CNS
[9] = tested on: UACC-257 melanoma
[10] = tested on: M14 melanoma
[11] = tested on: HCT-15 colon
[12] = tested on: HT29 colon
[13] = tested on: SNB-75 CNS
[14] = tested on: SNB-19 CNS
[15] = tested on: U251 CNS
[16] = tested on: PC-3 prostate
[17] = tested on: SK-MEL-5 melanoma
[18] = tested on: UACC-62 melanoma
[19] = tested on: LOX IMVI melanoma
[20] = tested on: SK-MEL-28 melanoma

Compound	growth [1]	growth [2]	growth [3]	growth [4]	growth [5]	growth [6]	growth [7]	growth [8]	growth [9]	growth [10]	growth [11]	growth [12]	growth [13]	growth [14]	growth [15]	growth [16]	growth [17]	growth [18]	growth [19]	growth [20]
CC1=C([Se]CC(OC(=O)[C@@H](CO)NC(=O)OC(C)(C)C)C(=O)NC(C)(C)C)C(=O)c2ccccc2C1=O (stereo not given in full)	-71.1% (active)	-37% (active)	-64.9% (active)	-82.2% (active)	-86.2% (active)	-75.1% (active)	-37.4% (active)	-100% (active)	-87.1% (active)	-100% (active)	-74.1% (active)	-8.15% (active)	-100% (active)	-100% (active)	-95.2% (active)	-71.8% (active)	-98.2% (active)	-100% (active)	-96.4% (active)	-100% (active)
O=C(O)C1CCC(=O)N1C(=O)OCc1ccccc1 (stereo not given)	117%	92.4%	96.2%	112%	96.6%	111%	106%	96.9%	95.4%	102%	97.3%	101%	80.9%	97.8%	102%	100%	105%	87%	98%	140%
Cc1ccc(-c2cc(-c3cccnc3)[nH]c(=O)c2C#N)cc1	110%	108%	112%	109%	105%	99.3%	102%	99.9%	108%	112%	103%	107%	85.2%	97%	101%	110%	105%	96.9%	96.9%	109%
COc1ccc(C2c3ccc4ccccc4c3Oc3nc(C)[nH]c(=O)c32)cc1 (stereo not given)	114%	90.6%	97%	93.6%	108%	94.3%	105%	96.8%	111%	95.7%	99.6%	142%	76.8%	94.7%	103%	96%	101%	94.5%	88.8%	98.7%
Clc1cccc(Cl)c1/C=C/c1cc(/C=C/c2c(Cl)cccc2Cl)[nH]n1	17%	12%	60.1%	13.1%	6.46% (active)	53.2%	20.9%	-43.7% (active)	58.6%	5.51% (active)	27.7%	10.7%	11%	25.9%	20.3%	30.8%	22.9%	38.8%	46.3%	46.2%
CCCCCCCCCCN(CCCCCCCCCC)CC(=O)c1ccc2cc(Br)c3ccccc3c2c1	71.7%	-46.6% (active)	-78.2% (active)	67.1%	95.5%	81%	91.8%	89%	87%	-11.7% (active)	64.9%	3.77% (active)	68.7%	88%	-9.35% (active)	-71.7% (active)	93.6%	93.9%	21.6%	113%
Cc1cc(N2CCCC2)nc(NCc2cc(Nc3ccnc4cc(Cl)ccc34)ccc2F)n1	-65.9% (active)	-31.9% (active)	-66.9% (active)	-69.8% (active)	-64.9% (active)	-56.2% (active)	-87.5% (active)	-70.4% (active)	-64% (active)	-80.3% (active)	-74.3% (active)	-41.6% (active)	-90.7% (active)	1.18% (active)	-89.7% (active)	-38.8% (active)	-98.6% (active)	-77.8% (active)	-92.9% (active)	-71.4% (active)
CCC(CO)Nc1nc2ccc(Cl)cc2c2ccccc12 (stereo not given)	84.9%	38.2%	85.8%	55.7%	4.53% (active)	70.7%	74.8%	55.8%	97.5%	84.8%	57.1%	30.1%	18.8%	53.8%	51.3%	59.5%	68.4%	60.4%	67.2%	90.8%
COc1ccc(/C=C/c2c(C(=O)/C=C/c3cccs3)c(C)nc3ccccc23)cc1	82.7%	43.1%	107%	78.2%	77.4%	85.3%	86.3%	95.9%	83.8%	89.3%	59.5%	77.7%	72%	85.1%	85.6%	63%	70.3%	59.1%	84.5%	92.4%
Cc1ccc2nc3ccccc3c(NCc3ccccc3)c2c1	35.8%	10.9%	55.2%	35.8%	1.32% (active)	69%	28.1%	23.2%	56.6%	45.6%	18%	11.6%	65%	31.8%	37%	29.7%	58.8%	56.4%	9.08% (active)	78%
CC(CCc1ccc(Cl)c(Cl)c1)NCc1ccc(C(C)(C)C)cc1 (stereo not given)	101%	25.2%	97.6%	72.9%	89.6%	92.9%	112%	96.8%	64.5%	86.1%	77.3%	39.6%	70.6%	92.5%	70.6%	77.5%	92.8%	89.9%	79.8%	91.9%
c1csc(-c2c3ccc(=[N+]4CCCCC4)cc-3oc3cc(N4CCCCC4)ccc23)c1	-96.6% (active)	-29.5% (active)	-58.8% (active)	-50.9% (active)	-97% (active)	-88.8% (active)	-53.7% (active)	-91.3% (active)	-69.8% (active)	-87.8% (active)	-70% (active)	-74.2% (active)	-47.4% (active)	-87.6% (active)	-71.7% (active)	-65.7% (active)	-90.5% (active)	-76.1% (active)	-76.2% (active)	-66.4% (active)
O=[N+]([O-])c1ccc(OCCO)cc1	107%	78.8%	107%	114%	105%	100%	105%	108%	104%	109%	101%	108%	103%	101%	104%	87.2%	109%	96.9%	97.8%	114%
Cc1ccc(S(=O)(=O)Oc2cc(OS(=O)(=O)c3ccc(C)cc3)cc(OS(=O)(=O)c3ccc(C)cc3)c2)cc1	108%	94.4%	133%	92.2%	99.6%	99%	86.9%	95%	104%	108%	98.1%	98.7%	95.4%	104%	108%	86.9%	94.4%	86.1%	98.1%	112%
O=C(NCCNc1cc(-c2cn(-c3ccccc3)nc2-c2cccc(O)c2)ccn1)Nc1ccccc1	92.8%	35.4%	92.3%	57.1%	89.5%	81.3%	75.8%	89.5%	58.7%	72.2%	62.7%	27.3%	66.2%	82.4%	56.4%	45.7%	63.9%	70%	82.5%	103%
